An excerpt weighted towards active compounds, which were near 3.3% of everything screened.
PI4K2A block = blocks human PI4K2A kinase activity; 420,000 compounds, 0.13% hits; purified PI4K2A, ADP-Glo luminescence, 1 h; active compounds read low; Q9BTU6; activity change, negative = inhibition, % at 76.9 µM; in the data active = activity change below about -50%; inconclusive = mostly about -30% to -49%;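 note: -100% = wells without enzyme as full effect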
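Compounds are screened against recombinant PI4K2A using PI as substrate and ATP, the latter dispensed at 300 microM. Reactions run one hour at ambient temperature before ADP-Glo detection; full inhibition defined by wells lacking enzyme.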
D3 ag = agonists of human D3 dopamine receptor; P35462; max activation, %; D3R DiscoveRx beta-arrestin cells, luminescence, 90 min; AID 652048; 410,000 compounds, 0.58% hits; in the data active = max activation above about 30%; note: 0% is about no effect
Target sequence (P35462 whole entry, looked up): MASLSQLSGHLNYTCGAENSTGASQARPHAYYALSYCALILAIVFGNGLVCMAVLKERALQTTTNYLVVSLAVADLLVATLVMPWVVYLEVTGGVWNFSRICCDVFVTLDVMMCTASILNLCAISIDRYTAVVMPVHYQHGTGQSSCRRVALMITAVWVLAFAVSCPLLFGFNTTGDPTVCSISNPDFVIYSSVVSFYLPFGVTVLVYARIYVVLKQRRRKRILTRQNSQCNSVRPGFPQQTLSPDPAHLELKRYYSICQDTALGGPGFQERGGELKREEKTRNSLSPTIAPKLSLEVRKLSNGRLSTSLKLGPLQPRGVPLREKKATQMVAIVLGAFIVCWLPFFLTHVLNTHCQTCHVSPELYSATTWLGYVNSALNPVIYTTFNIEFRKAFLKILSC
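Cells at 1500/well, incubated overnight, then treated with pinned compounds (dopamine as control) for 90 min at 37 degrees C. DiscoveRx reagent added for 30 - 60 minutes at room temperature; luminescence read.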
PI5P4K alpha inh = blocks human PI5P4K alpha kinase activity; AID 652105; PI5P4Kalpha enzyme, ADP-Glo luminescence, 60 min; active compounds read low; 330,000 compounds, 1.2% hits; max response, %; active = max response of -50% or lower; inconclusive = between -30% and -50%; inactive = -30% or higher; note: value at the top dose of about 77 µM; % is set by controls: 0 for no effect and ±100 for the full control effect
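Controls without substrate or without enzyme flank wells where PI5P4Kalpha converts substrate using 5 microM ATP (final). Incubation lasts 60 minutes at room temperature; ADP formed is read by ADP-Glo luminescence.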
DRD3 antagonist = blocks the human D3 dopamine receptor; P35462; D3R cells, DiscoveRx beta-arrestin luminescence, antagonist mode; active compounds read low; max response, negative = inhibition, %; 360,000 compounds, 2.5% hits; in the data active = max response below about -50%; inconclusive = no clear call, values can overlap the other calls; note: % is set by controls: 0 for no effect and ±100 for the full control effect
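Cells expressing the human receptor were seeded at 1500 cells/well, incubated overnight at 37 degrees C in 5% CO2, then exposed to library compounds with dopamine controls for 90 minutes at 37 degrees C before luminescent detection.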
LDHA block = blocks human lactate dehydrogenase A | P00338 | purified LDHA, NADH/diaphorase-resazurin fluorescence; active compounds read low | activity change, % (values are at about 110 or 230 µM) | 480,000 compounds, 0.15% hits | AID 1347041; in the data active = activity change below about -30%; inconclusive = mostly about -25% to -30%;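 note: plate controls were DMSO wells for no effect and wells without enzyme for full effect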
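Resorufin fluorescence (ex540/em590), read at 0 and 20 min after diaphorase/resazurin addition, reports the NADH left after a 5 min room-temperature reaction of 2 nM human LDH5 with 0.06 mM NADH and 0.2 mM pyruvate.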
The depositor's hits bear a star; ? = inconclusive; . = no result shown.

SMILES	PI4K2A block	D3 ag	PI5P4K alpha inh	DRD3 antagonist	LDHA block
Cc1ccc2cc(CCNC(=O)c3ccco3)c(=O)[nH]c2c1	4.4	5.8	.	-102.6*	0.0
CCOc1ccc(N=C2NC(=O)S/C2=C\c2ccc(Cl)cc2)cc1	-3.5	-1.2	0.6	-1.8	-9.1
Oc1ccc(N=Cc2ccc(-c3cccs3)s2)cc1	-69.2*	-12.3	.	?	38.3
COc1cc([N+](=O)[O-])cc(/C=N/NC(=O)CSc2ccccn2)c1O	-2.2	-16.3	-23.9	-51.8*	10.9
COc1ccc(OCCN2CCC(C(=O)NC(c3ccsc3)c3ccccc3C)CC2)cc1 (stereo not given)	1.7	-9.8	3.4	-12.2	1.3
O=C(COc1ccccc1)NCCc1c[nH]c2ccccc12	.	.	.	.	3.2
C=CCN(C)CC/C=C1\c2ccccc2CSc2ccccc21	-1.1	-5.8	-1.2	-73.4*	5.8
C=CCn1c(-c2cc(OC)cc(OC)c2)n[nH]c1=S	-4.8	-0.6	-27.6	-58.9*	0.3
Cc1ccc(CNCC2CN(C)CCO2)o1 (stereo not given)	.	.	.	.	-3.0
COc1cc(SC)ccc1C(=O)NCCOc1ccc(Cl)cc1	3.2	1.6	-5.7	17.0	2.1
CCOC(=O)Cc1ccc(NC(=O)NC(C(=O)N2CCc3ccccc32)c2ccccc2)cc1 (stereo not given)	.	.	.	.	5.8
CCNC(=O)NC(=O)COC(=O)c1ccccc1SCC(=O)NC(=O)NCC	-28.2	3.3	-62.9*	-74.7*	-0.7
CCn1c(CSc2nccn2C)nc2cc(C(=O)O)ccc21	-1.7	-2.4	6.2	-18.2	6.8
O=C1C(=Cc2ccco2)CCC1=Cc1ccco1	-59.1*	-1.6	-83.5*	-16.1	-9.8
COCCC(=O)N1CCCC(C(=O)c2ccccc2SC)C1 (stereo not given)	1.8	-6.4	-9.1	-58.8*	-1.2
CCc1nnc(NS(=O)(=O)c2ccc(NC(=O)/C=C/C(=O)O)cc2)s1	-0.1	-10.2	0.0	-62.4*	-9.0
CCCS(=O)(=O)N1CCCC(C(=O)NCCCN2CCN(c3ccccc3F)CC2)C1 (stereo not given)	0.1	30.7*	-4.3	-53.3*	-1.6
Cc1nn(CC(=O)N2CCCCC2)c(C)c1S(=O)(=O)NC(C)(C)C	.	.	.	.	-3.5
NC1=NC(=O)C(CC(=O)NCc2ccccc2)S1 (stereo not given)	-5.5	3.5	0.5	-65.0*	0.3
COc1ccccc1NS(=O)(=O)c1cccc(-n2c(O)c(C=Nc3ccccc3C(=O)O)c3ccccc3c2=O)c1	-0.1	62.0*	-68.7*	98.4	-8.0
COC(=O)c1sccc1NC(=O)NC1CCCCC1	-0.4	6.9	-1.1	-51.0*	1.8
Cc1ccc(NC(=O)Cc2ccc(F)cc2)c(S(=O)(=O)N2CCOCC2)c1	3.8	.	.	.	.
CC1CCN(CCCCOc2ccccc2-c2ccccc2)CC1	-3.7	-37.8	11.2	-99.4*	-15.6
COc1ccc2c(c1)[nH]c1c(N3CCSCC3)ncnc12	-3.6	30.3*	-0.5	70.4	-2.5
COCCN=c1scc(-c2ccccc2)n1/N=C/c1c[nH]c2ccccc12	-2.5	7.1	21.0	-10.0	-3.5
SMILES	PI4K2A block	D3 ag	PI5P4K alpha inh	DRD3 antagonist	LDHA block
CC(=O)c1cccc(NC(=O)/C=C/c2ccc([N+](=O)[O-])s2)c1	-0.8	-16.9	5.9	-68.7*	-16.5
O=C(CCN1C(=O)/C(=C\c2ccccc2)SC1=S)NCCCN1CCOCC1	-2.2	-3.5	-0.4	3.2	-2.6
O=C(COc1cccc2ccccc12)NNC(=O)Nc1ccccc1	-0.5	-26.1	.	?	-1.3
O=C(Nc1ccc(Oc2ccccc2)cc1)C1CCCO1 (stereo not given)	-6.5	-3.9	.	-79.0*	-9.2
COc1ccc(C2=Nc3ccc(OC(F)(F)F)cc3NC(c3cccnc3)=N2)cc1	0.7	36.5*	.	.	-15.3
CCOC(=O)CC(S(=O)(=O)c1ccccc1)S(=O)(=O)c1ccccc1	8.4	-13.2	-2.8	-95.1*	-2.4
COc1cc(NC(=O)CCN2CCN(c3ccccc3OC)CC2)cc(OC)c1	-4.1	-3.4	-0.2	-99.2*	-0.8
O=C(c1ccc2[nH]ccc2c1)N1CCN(C(=O)c2cc3ccccc3[nH]2)CC1	.	.	.	.	-1.5
COC(=O)c1cc(NC(=O)C2CC(=O)n3c(nc4ccccc43)N2)cc(C(=O)OC)c1 (stereo not given)	.	.	.	.	-0.7
N#Cc1ccsc1NC(=O)COC(=O)C1=NNC(=O)CC1	?	-21.0	-82.3*	0.2	-0.4
O=C(O)c1ccc(N=N/C(=N\Nc2ccc(C(=O)O)cc2)c2ccccc2)cc1	-26.0	-29.0	-79.6*	-53.2*	-5.5
O=C(OC12CCCN(C1)/C(=C/c1ccc(Cl)cc1)C2)c1cccc(F)c1 (stereo not given)	2.4	.	.	.	.
CCC(C)c1ccc(-c2ccc(-c3ccc(C(C)CC)cn3)cc2)nc1 (stereo not given)	.	.	.	.	-4.9
Cn1cnnc1SCC(=O)Nc1ncc([N+](=O)[O-])s1	-7.3	2.5	-50.1*	-10.3	-9.5
COc1cccc(OC2(C)CCN(Cc3ccc(-c4ccccn4)cc3)C2)c1 (stereo not given)	-3.4	1.8	-0.8	?	-4.3
O=C1S/C(=C\C=C\c2ccco2)C(=O)N1c1ccccc1	-25.7	-11.4	-50.4*	11.1	15.7
NC1=NC2(CCN(Cc3ccccc3)CC2)n2c(nc3ccccc32)N1	1.5	-8.8	.	-74.5*	-3.9
CC1(C)C2CCC1(C)C(OC(=O)C[N+](C)(C)C)C2 (stereo not given)	.	.	.	.	-2.1
COc1ccc([N+](=O)[O-])cc1NC(=O)CCN1CCN(c2ccccc2)CC1	-2.4	75.2*	0.6	-24.5	1.7
CCc1ccc2c(c1)C(O)(CC(=O)c1ccc(Br)cc1)C(=O)N2 (stereo not given)	.	.	.	.	-0.5
CCc1ccc(N=C2NC(=O)/C(=C/c3cc(OC)c(O)c(OC)c3)S2)cc1	-3.6	-8.6	-54.3*	-22.6	3.7
CCC(C)c1ccccc1OC(=O)c1ccc(OC)c(I)c1 (stereo not given)	.	.	.	.	-0.7
CCCOc1ccc(NC(=O)C(CC)Oc2ccccc2F)c2cccnc12 (stereo not given)	.	.	.	.	25.9
Cc1ccc(C)n1-c1c(C(=O)N2CCC(C)CC2)sc2ncccc12	.	.	.	.	-0.3

Compound activity (PubChem)
